Screening results as filed in PubChem.
KCNQ2 pot – potentiators of rat KCNQ2 potassium channel; B-score at 10 µM; 0.54% of 310,000 active; CHO-K1 KCNQ2, FluxOR thallium flux fluorescence; active compounds read high; Potassium voltage-gated channel subfamily KQT member 2 (Rattus norvegicus), O88943;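 active means fluorescence ratio B-score at least 3 SD of library B-scores, with initial fluorescence B-score within 3 of them, cut at about 5.3 in these data; same plate scores as AID 2156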;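 further: B-score of peak minus minimum over baseline fluorescence ratio after K+ and Tl+ stimulus; positive B-score means potentiation of KCNQ2 with more thallium influx and brighter signal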
KCNQ2 inh – rat KCNQ2 potassium channel inhibitors, primary screen, cell-based, CHO-K1, FluxOR thallium flux, B-score; 20 min; active compounds read low; B-score at 10 µM; 1.1% of 310,000 active;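 active means fluorescence ratio B-score at most minus 3 library SDs, with starting brightness B-score within 2 library SDs, cut at about -5.5 in these data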
KCNQ2 block conf – rat KCNQ2 potassium channel inhibitors, confirmation, cell-based, thallium flux | shares compounds with KCNQ2 inh | KCNQ2-expressing cells, inhibition; active compounds read low | activity change, negative = inhibition, % at 10 µM | 57% of 1,000 active;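 further: 0% = vehicle wells and values are ratio percent relative to vehicle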
KCNQ1 spec – human KCNQ1 channel inhibition, counter-screen for KCNQ2 inhibitor project, cell-based, FluxOR thallium flux; KCNQ1-expressing cells, FluxOR thallium flux fluorescence; active compounds read low; AID 493026, 2011; 15% of 1,000 active; activity change, negative = inhibition, % at 10 µM; shares compounds with KCNQ2 inh;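 active means activity change at least 3 SD of negative controls below their mean in both duplicate wells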;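 further: CHO cells stably transfected with KCNQ1 and depolarized by potassium stimulus; peak minus minimum fluorescence over baseline after thallium addition; 0% = vehicle negative control and -100% = blank without thallium stimulus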
Target sequence (P51787 whole entry, looked up): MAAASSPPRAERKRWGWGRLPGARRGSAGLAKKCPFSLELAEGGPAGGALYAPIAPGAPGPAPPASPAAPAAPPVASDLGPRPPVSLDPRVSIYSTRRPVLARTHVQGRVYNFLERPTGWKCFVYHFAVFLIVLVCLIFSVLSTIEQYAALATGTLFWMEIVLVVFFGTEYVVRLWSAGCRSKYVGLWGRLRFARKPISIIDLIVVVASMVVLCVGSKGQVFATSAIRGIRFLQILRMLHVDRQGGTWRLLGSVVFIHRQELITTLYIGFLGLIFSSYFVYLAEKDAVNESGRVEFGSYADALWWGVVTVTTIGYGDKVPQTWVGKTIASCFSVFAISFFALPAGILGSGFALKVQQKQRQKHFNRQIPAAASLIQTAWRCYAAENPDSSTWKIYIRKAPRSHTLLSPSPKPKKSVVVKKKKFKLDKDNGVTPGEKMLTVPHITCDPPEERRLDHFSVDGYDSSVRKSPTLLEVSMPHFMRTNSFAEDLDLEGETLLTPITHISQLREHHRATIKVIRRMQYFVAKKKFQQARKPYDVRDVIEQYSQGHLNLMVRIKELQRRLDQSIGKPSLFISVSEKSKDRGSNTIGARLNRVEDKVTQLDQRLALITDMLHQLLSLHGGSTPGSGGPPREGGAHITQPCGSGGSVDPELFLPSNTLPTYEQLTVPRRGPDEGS
CHO parental ctr – thallium flux change in parental CHO cells, counter-screen for KCNQ2 inhibitor project. activity change, % at 10 µM. 14% of 1,000 active. active compounds read low. shares compounds with KCNQ2 inh;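 further: 0% = vehicle negative controls with stimulus buffer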
KCNQ2 patch conf – rat KCNQ2 channel inhibitors, confirmation, cell-based, automated patch clamp, single concentration. KCNQ2-expressing cells, automated patch clamp current. AID 588531, 2011. 49% of 550 active. shares compounds with KCNQ2 inh. calls only at 10 µM
* = called active by the depositor. Hits are enriched below; roughly 1.6% of the tested compounds scored in any of these assays. Unless noted, how the calls were made is not given here.

`Cc1ccc(S(=O)(=O)N(C)c2ccccc2C(=O)Nc2ccc(F)cc2F)cc1` gave KCNQ2 pot -8.6, KCNQ2 inh -8.6*, KCNQ2 block conf inactive, KCNQ1 spec inactive and CHO parental ctr inactive.
CCCn1c(=O)[nH]c(=O)c2c1nc(-c1cccs1)n2CCOC was read as KCNQ2 pot 0.66 and KCNQ2 inh inactive.
Screening COc1ccc(CN(C)C(=O)C(Cc2ccccc2)NC(=O)c2ccccc2)c(OC)c1 (stereo not given) returned KCNQ2 pot -6.7, KCNQ2 inh -6.7*, KCNQ2 block conf -33%*, KCNQ1 spec inactive, CHO parental ctr inactive and KCNQ2 patch conf active.
`CCOC(=O)c1cnc2ccc(C)cc2c1Sc1ccccc1` gave KCNQ2 pot -7.1, KCNQ2 inh -7.1*, KCNQ2 block conf -28%*, KCNQ1 spec inactive, CHO parental ctr inactive and KCNQ2 patch conf active.
Screening CN(C)c1ccc(NC(=O)CN2CCc3ccccc3C2)cc1 returned KCNQ2 pot 1.1 and KCNQ2 inh inactive.
CN(Cc1ccccc1)S(=O)(=O)c1ccc(Cl)nc1 was read as KCNQ2 inh inactive.
`CCOc1ccc(CN2CCNC(=O)C2CC(=O)NCCN2CCOC2=O)cc1` (stereo not given) gave KCNQ2 inh inactive.
For S=C(NCc1cccnc1)Nc1ccc(Oc2ccccc2)cc1 the results were KCNQ2 pot 0.02 and KCNQ2 inh inactive.
`COP(=O)(OC)c1nc(-c2cccc3ccccc23)oc1N1CCCCC1` gave KCNQ2 inh inactive.
Cc1cccc2cc(C(c3nnnn3C3CCCC3)N3CCOCC3)c(=O)[nH]c12 (stereo not given) was read as KCNQ2 pot -7.8, KCNQ2 inh -7.8*, KCNQ2 block conf -24%*, KCNQ1 spec inactive, CHO parental ctr inactive and KCNQ2 patch conf active.
`O=C(CCCNC(=O)c1ccc(Cl)cc1)OCc1cccc(Br)c1` gave KCNQ2 pot 0.61 and KCNQ2 inh inactive.
Cc1ccc(-c2cnc(C3CC3)o2)cc1S(=O)(=O)Nc1ccccc1 was read as KCNQ2 inh inactive.
Cc1ccc(S(=O)(=O)N2CCCC2=O)c(C)c1N(C)S(C)(=O)=O was read as KCNQ2 pot 1.6 and KCNQ2 inh inactive.
Screening O=C(CCCC(=O)c1ccccc1)NCc1ccccc1 returned KCNQ2 inh inactive.
`O=S(=O)(c1ccc(Cl)s1)N1CCC(Cc2ccccc2)CC1` gave KCNQ2 pot -7.4, KCNQ2 inh -7.4*, KCNQ2 block conf inactive, KCNQ1 spec inactive and CHO parental ctr inactive.
For CCOC(=O)c1c(NC(=O)CS(=O)(=O)c2cn(CC)c3ccccc23)sc2c1CCCCC2 the results were KCNQ2 pot -7, KCNQ2 inh -7*, KCNQ2 block conf -25%*, KCNQ1 spec inactive, CHO parental ctr inactive and KCNQ2 patch conf active.
`O=C(O)c1ccc(S(=O)(=O)/N=C2\C=C(Nc3ccccc3F)C(=O)c3ccccc32)cc1` gave KCNQ2 pot 3.3 and KCNQ2 inh inactive.
Screening CC(C)(C)N1CC(c2nc3ccccc3n2Cc2ccc(Cl)cc2)CC1=O (stereo not given) returned KCNQ2 pot -7.1, KCNQ2 inh -7.1*, KCNQ2 block conf -27%*, KCNQ1 spec inactive, CHO parental ctr inactive and KCNQ2 patch conf active.
`CCOc1ccc(OCCC(=O)NNC(=O)c2cc(OC)c(OC)c(OC)c2)cc1` gave KCNQ2 pot 0.78 and KCNQ2 inh inactive.
Screening O=c1c2c(-c3cccs3)csc2[nH]c(=S)n1-c1ccccc1 returned KCNQ2 pot 1.3 and KCNQ2 inh inactive.
Screening CCc1nn(CC(=O)NCCCc2ccccc2)c(=O)c2cc3cc(F)ccc3n12 returned KCNQ2 pot 1.1 and KCNQ2 inh inactive.
For CC(C)=CC(=O)OCC(=O)NC1CCCc2ccccc21 (stereo not given) the results were KCNQ2 pot -6.7, KCNQ2 inh -6.7*, KCNQ2 block conf inactive, KCNQ1 spec inactive and CHO parental ctr inactive.
`CCOc1ccc(-c2cccc(NC(=O)c3ccco3)c2)nn1` gave KCNQ2 pot 1.6 and KCNQ2 inh inactive.
Screening CCOc1cc(N2CCOCC2)c(OCC)cc1NC(=O)Cc1ccc(OC)c(OC)c1 returned KCNQ2 inh inactive.
COc1ccccc1NC(=O)c1cc(-c2ccc(C)o2)nc2ccccc12 was read as KCNQ2 pot -8.1, KCNQ2 inh -8.1*, KCNQ2 block conf -34%*, KCNQ1 spec inactive, CHO parental ctr inactive and KCNQ2 patch conf active.
